In PubChem BioAssay AID1159580 (chemical genetic matrix, 2015):
Hit rate of the full screen: of about 5,500 compounds, about 2,000 (36%) were called active. Inconclusive results (about 18%) are left out. No stated cut-off is given here; in the data, active means normalized growth mostly below about 0.91 (no sharp cut-off); inconclusive means no clear call, values can overlap the other calls; inactive means mostly above about 0.92. Some of the results follow.

Assay: chemical genetic growth profiling, strain panel (AID 1159580);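 further: tested at 20 µM; growth read once vehicle control cultures reached saturation at 30 °C; 1 = growth at the plate median or of vehicle wells; lower values mean less growth of the strain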
Details: S. cerevisiae deletion strains, growth OD
[1] = locus YAL013W, strain DEP1, hits give low values
[2] = locus YDR150W, strain NUM1, hits give low values
[3] = locus YGR229C, strain SMI1, hits give low values
[4] = locus YJR075W, strain HOC1, hits give low values
[5] = locus YMR263W, strain SAP30, hits give low values
[6] = locus YNL322C, strain KRE1, hits give low values
[7] = locus YPL055C, strain LGE1, hits give low values

Measured: normalized growth

O=C(O)/C(=C/c1c(C(=O)O)[nH]c2cc(Cl)cc(Cl)c12)c1ccccc1
inactive: [1] 0.99 | locus YAL040C, strain CLN3, hits give low values 1.07 | locus YCL061C, strain MRC1 (second series), hits give low values 0.977 | [2] 0.979 | locus YDR363W, strain ESC2, hits give low values 1.03 | locus YER002W, strain NOP16, hits give low values 0.993 | [3] 0.999 | [4] 0.988 | [5] 0.979 | locus YMR307W, strain GAS1, hits give low values 1.01 | locus YNL175C, strain NOP13, hits give low values 0.996 | locus YNL197C, strain WHI3, hits give low values 0.98 | locus YNL224C, strain SQS1, hits give low values 0.977 | [6] 0.975 | locus YOR083W, strain WHI5 (second series), hits give low values 0.99 | [7] 0.985

O=c1cc(C(F)(F)F)[nH]c2c(Cl)cccc12
inactive: [2] 0.86 | locus YHR030C, strain SLT2, hits give low values 0.847 | locus YLR039C, strain RIC1, hits give low values 0.846 | locus YLR085C, strain ARP6, hits give low values 0.827 | locus YLR262C, strain YPT6, hits give low values 0.847 | locus YML094W, strain GIM5, hits give low values 0.938 | locus YNL298W, strain CLA4 (second series), hits give low values 0.902 | locus YNR030W, strain Alg12, hits give low values 0.919 | locus YOL006C, strain TOP1, hits give low values 0.913 | locus YPL241C, strain CIN2, hits give low values 0.935 | locus YPR135W, strain CTF4, hits give low values 0.874
active: [1] 0.884 | locus YBR229C, strain ROT2, hits give low values 0.816 | locus YDL101C, strain DUN1, hits give low values 0.883 | locus YEL061C, strain CIN8, hits give low values 0.886 | locus YGR078C, strain PAC10, hits give low values 0.813 | [3] 0.929 | locus YHR087W, strain rtc3, hits give low values 0.831 | locus YJR043C, strain POL32, hits give low values 0.905 | [4] 0.779 | locus YLR058C, strain SHM2 (second series), hits give low values 0.84 | locus YMR219W, strain ESC1, hits give low values 0.831 | [5] 0.844 | locus YNL153C, strain GIM3, hits give low values 0.86 | [6] 0.863 | [7] 0.823
